# From PubChem BioAssay (NCI)
# Compounds without any hit were thinned out: in the full panel of roughly 79,000, 15% have a hit. A number with no mark means an inactive call. Activity calls are given as the source filed them. No stated cut-off is given here; in the data, active means growth inhibition above about 70%; inactive means the rest. Where a SMILES comes first, the peptide text is derived from it. [ ]: non-standard residue; d: D form. Nva = CCC[CH](N)C(=O)O
# Experiment: NCI Yeast Anticancer Drug Screen. Data for the sgs1 mgt1 strain (AID 161);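 further: 0% = growth of cultures given vehicle only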
# Conditions: S. cerevisiae sgs1 mgt1 strain, at 50.0 µM (retest, dose inferred, filed as 5.0), active compounds read high
# Summary of the method: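 Inhibition of yeast growth, normalised to vehicle-treated controls, is reported for a strain bearing genetic alterations in DNA damage repair.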
row,Structure (SMILES),growth inhibition
1,O=[N+]([O-])c1ccc(-c2ccc(-c3csc(Nc4ccccc4)n3)o2)cc1,97% (active)
2,C1=C(C2=C[P+](c3ccccc3)(c3ccccc3)C=C(c3ccccc3)O2)OC(c2ccccc2)=C[P+]1(c1ccccc1)c1ccccc1,15%
3,Cc1ccc(C2C(O)=C(c3ccccc3)Sc3ccc(C)cc32)cc1 (stereo not given),74% (active)
4,CCc1n[nH]c(CC)c1CCCCCCOc1ccc(OC)cc1Cl,73% (active)
5,C=C1CC[C@H]2C(C)=CC[C@@H]3[C@H](OC(=O)[C@H]3CN3CCN(c4ccc(C)c([N+](=O)[O-])c4)CC3)[C@@H]12,76% (active)
6,C(CCCCCN1CCCCC1)CCCCN1CCCCC1,-14%
7,CN(Cc1cnc2nc(N)nc(N)c2n1)c1ccc(C(=O)NC(CCC(=O)O)C(=O)O)cc1C(F)(F)F (stereo not given),62%
8,CC(C(=O)O)C(N)C(=O)O (stereo not given),2%
9,CCCCCCCCCCN(CCCCCCCCCC)C1CC(OC2CC(O)(C(O)CO)Cc3c(O)c4c(c(O)c32)C(=O)c2c(OC)cccc2C4=O)OC(C)C1O (stereo not given),93% (active)
10,COc1ccc(OCC(O)CN2CCN(c3cccc(Cl)c3)CC2)cc1 (stereo not given),23%
11,O=C(O)c1ccccc1C(=O)c1ccc2c(c1)Cc1ccccc1-2,7%
12,Cc1cc(C2c3ccccc3-c3ccccc32)cc(C)c1O,8%
13,CC(C)(C)c1cc(Cl)c(O)c(Cc2cc(C(C)(C)C)cc(Cl)c2O)c1,84% (active)
14,COc1cccc(/C=C/C(C)=O)c1OC,3%
15,Cc1nc2c(cnn2C)cc1CCc1ccccc1,53%
16,O=C1C(C(O)(C(F)(F)Cl)C(F)(F)Cl)CCCC1C(O)(C(F)(F)Cl)C(F)(F)Cl (stereo not given),99% (active)
17,C=CCNCCC1CCCCCC1,98% (active)
18,CCCC(N)C(=O)NC(C(=O)O)C(C)C (stereo not given) (H-[Nva]-Val-OH; configuration not given here),-5%
19,Cc1cc(N)c2cc(NC(=O)Nc3ccc4nc(C)cc(N)c4c3)ccc2n1,67%
20,COc1ccc(N=Cc2ccccc2O)cc1,-36%

row,Structure (SMILES),growth inhibition
1,Cc1cc(Br)c2ccccc2c1N,74% (active)
2,c1ccc(-c2cc(Nc3ccc4c(c3)OCO4)c3cc(C4CCCCC4)ccc3n2)cc1,97% (active)
3,CCCCCCCCc1cc[n+](C2=C([O-])c3ccccc3C(=O)C2=O)cc1,98% (active)
4,CCCCCCCCCCCc1nnc(N)o1,89% (active)
5,O=C1OC(OCC#CCOC2OC(=O)C(Cl)=C2Cl)C(Cl)=C1Cl (stereo not given),100% (active)
6,O=S(=O)(O)CC[S][Sn]([S]CCS(=O)(=O)O)([c]1ccccc1)[c]1ccccc1 (tested in a mixture with another compound),97% (active)
7,CC(C)NC(=O)OCCS(=O)c1c(Cl)c(Cl)nn1C (stereo not given),53%
8,CN1N=C2c3ccccc3CC[C@H]2C1c1cccc(O)c1 (stereo not given in full),88% (active)
9,O=C1CSC(=S)N1/N=C/c1ccc(Cl)c([N+](=O)[O-])c1,77% (active)
10,O=C(O)CCCCCCCCC(=O)CCl,98% (active)
11,O=C(NC1CCN(Cc2ccccc2)CC1)c1ccccc1I,81% (active)
12,Cc1ccc(Nc2nc3c(s2)C(=O)c2ccccc2C3=O)cc1,98% (active)
13,O=C(/C=C/c1ccccc1)c1cc2c(cc1O)OCO2,9%
14,O=[N+]([O-])c1ccc(Sc2ccc([N+](=O)[O-])o2)o1,100% (active)
15,CCCCCCCCN(CCCCCCCC)CC(O)c1cc(OCC)nc2ccccc12 (stereo not given),96% (active)
16,CC(O)CCc1nc2ccccc2[nH]1 (stereo not given),0%
17,CCCCCCCCCCCCCCCCSC(=NC)NC,100% (active)
18,O=C(O)CCC(O)=C1S(=O)(=O)OCCOS1(=O)=O,-3%
19,CCCCCCCCCCCCCCCCN,98% (active)
20,COC1=C(Br)C(=O)N/C1=C(\OC)c1ccccc1,15%
